These results are taken from PubChem BioAssay (Tox21).

Molecules are shown by their SMILES. A number with no mark means an inactive call. Records with an inconclusive call do not appear. Active and inactive are the calls of the source. Unless noted, calls follow the shape of the dose curve; as a rule, active = well fitted curve in the direction sought with a large enough effect in the repeat runs; inconclusive = weak or mixed curves; inactive = no such curve, though single readings can be large; an effect the other way counts as inactive or inconclusive.

Test [1] can be described thus: A CellTox Green Cytotoxicity Assay to monitor cytotoxicity in HepG2 cells - 8 hour (AID 1224890). Also: nearly all actives have a fitted effect of over 45% in size. A digest of the protocol:
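Measurements at 0, 8, 16, 24, 32 and 40 h of treatment captured CellTox Green fluorescence in HepG2 cells that had been co-plated with reagent and preincubated 5 h at 37 C/5% CO2.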

The nature of test [2]: qHTS assay to identify small molecule antagonists of the estrogen receptor alpha (ER-alpha) signaling pathway using the BG1 cell line in the presence of 0.1 nM 17-beta-estradiol - cell viability counter screen (AID 1259241). Also: nearly all actives have a fitted effect of over 40% in size. Put shortly:
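In this screen, hormone-deprived VM7Luc4E2 cells were seeded at 4,000 per well, dosed with compound and 0.1 nM estradiol final, and incubated 22 hr at 37C and 5% CO2; fluorogenic live-cell protease signal reported viability.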
In general terms: Quantitative high-throughput screening tests each substance at several concentrations.

A short description of test [3]: qHTS assay to identify small molecule antagonists of the androgen receptor (AR) signaling pathway using the MDA cell line in the presence of 0.5 nM R1881 - cell viability counter screen (AID 1259242). Also: nearly all actives have a fitted effect of over 45% in size. A digest of the protocol:
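Concentration-response screen of compounds for toxicity in MDA-kb2 reporter cells: 16 hr at 37C with 0.5 nM R1881, endpoint live-cell protease fluorescence measured in the reporter wells.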

Test [4] addresses Estrogen receptor (Homo sapiens) (UniProt P03372). The experiment in a line: qHTS assay to identify small molecule antagonists of the estrogen receptor alpha (ER-alpha) signaling pathway using the BG1 cell line in the presence of 0.1 nM 17-beta-estradiol (AID 1259244). Also: nearly all actives have a fitted effect of over 50% in size. Also: potency is read from the fitted curve at half-maximal effect. A digest of the protocol: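 Compounds were tested against 0.1 nM (final) 17beta-estradiol in VM7Luc4E2 cells, which express full-length ER-alpha and an ERE-luciferase reporter; luminescence was recorded following 22 h exposure.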

Test [5] can be described thus: qHTS assay to identify small molecule HDAC inhibitors (AID 1259364). Also: potency is read from the fitted curve at half-maximal effect.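 Also: wild-type HCT-116 cells with endogenous class I/II HDAC activity; nearly all actives have a fitted effect of over 45% in size.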 Put shortly:
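Screening used wild-type human colon HCT-116 cells incubated overnight, dosed with compounds for 2 hours, and assayed with a homogeneous luminogenic HDAC I/II reagent for 30 minutes at room temperature.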

The nature of test [6]: qHTS assay to identify small molecule HDAC inhibitors - cell viability counter screen (AID 1259365). Also: series mostly up to about 92 µM; nearly all actives have a fitted effect of over 50% in size. A digest of the protocol:
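Measured quantity is CellTiter-Glo luminescence from wild-type HCT-116 cells after compound incubation of 2hr at 37C, 5% CO2; reagent developed 30min at room temperature.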

Test [7] in a line: qHTS assay to identify small molecule agonists of the sonic hedgehog signaling (Shh) pathway - cell viability counter screen (AID 1259366). Also: nearly all actives have a fitted effect of over 50% in size. Put shortly: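 In quantitative high-throughput format, 3T3 Gli1-Luc cells were exposed to compounds for 24hr and multiplexed for viability using CellTiter-Fluor, incubated 1hr at 37C before the fluorescence read.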
Test [8] can be described thus: qHTS assay to identify small molecule antagonists of the sonic hedgehog signaling (Shh) pathway - cell viability counter screen (AID 1259367). Also: nearly all actives have a fitted effect of over 55% in size. Put shortly:
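Conditioned medium drove Shh signaling in 3T3 Gli1-Luc cells exposed to compounds at 37C and 5% CO2. Viability was determined from CellTiter-Fluor fluorescence, with reagent incubated 1 hr after 23 hr of treatment.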

Test [9] can be described thus: qHTS assay to identify small molecule phospholipidosis (PLD) inducers (AID 1259344; active = well fitted curve in the direction sought with a large enough effect; an effect the other way counts as inactive or inconclusive). A digest of the protocol: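 After 4 h attachment on collagen I, HepG2 cells were dosed with compound alongside LipidTOX Red, kept 24 h at 37 C, fixed, and imaged for lamellar phospholipid pits.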

Sequence of Estrogen receptor (Homo sapiens) (P03372 whole entry, looked up): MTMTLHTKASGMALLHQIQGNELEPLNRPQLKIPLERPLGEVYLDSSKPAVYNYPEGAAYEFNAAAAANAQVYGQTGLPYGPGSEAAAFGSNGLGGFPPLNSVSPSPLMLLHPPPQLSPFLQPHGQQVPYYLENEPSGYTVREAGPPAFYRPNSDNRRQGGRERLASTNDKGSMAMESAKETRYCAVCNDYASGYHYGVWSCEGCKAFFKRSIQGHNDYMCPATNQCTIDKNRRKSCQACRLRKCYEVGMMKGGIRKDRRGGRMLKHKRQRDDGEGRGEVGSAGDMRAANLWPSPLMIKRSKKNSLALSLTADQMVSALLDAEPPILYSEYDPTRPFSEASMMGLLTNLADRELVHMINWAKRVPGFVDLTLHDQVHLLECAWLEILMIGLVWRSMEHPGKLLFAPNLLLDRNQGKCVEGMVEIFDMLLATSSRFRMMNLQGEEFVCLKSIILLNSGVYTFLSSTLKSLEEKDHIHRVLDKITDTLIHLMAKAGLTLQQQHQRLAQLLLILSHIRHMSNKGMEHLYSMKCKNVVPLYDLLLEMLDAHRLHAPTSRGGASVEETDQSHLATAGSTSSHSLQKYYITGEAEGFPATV

For `CC1=C(C=O)C(C)(C)CCC1`, the Potency entry in test [1], in [2], in test [3], in test [4], in [5] and in test [6] was “inactive” throughout. In addition, the Potency result in test [7] and in test [8] was “inactive” each time.
As for `CO[Si](C)(OC)OC`, the Potency entry in [1], in [2], in [3], in test [4], in test [5] and in test [6] was “inactive” each time. In addition, the Potency entry in test [7] and in test [8] was “inactive” in each case.
In the case of `Cc1ccnc2ccccc12`, the Potency result in [1], in [2], in [3], in test [4], in [5] and in test [6] was “inactive” each time. Besides, the Potency result in [7] was “inactive”.
Consider `CCCOc1ccc(S(=O)(=O)N2CCN(CC)CC2)cc1-c1nc2c(CC)n(Cc3ccccn3)nc2c(=O)[nH]1`, for which the Potency result in test [1], in [2], in test [3], in test [4], in test [5] and in test [6] was “inactive” each time.
With `CC(=O)CC(c1ccc([N+](=O)[O-])cc1)c1c(O)c2ccccc2oc1=O` (stereo not drawn), the Potency result in test [1], in test [2], in [3], in [4], in test [6] and in test [7] was “inactive” in each case. The compound was classed as inactive in test [9].
On to `CC(C)OCC1CO1` (stereo not drawn), for which the Potency result in test [1], in test [2], in test [3], in [4], in test [5] and in [6] was “inactive” throughout. The Potency entry in test [7] is “inactive”.
Turning to `Oc1cc(O)c(Cl)cc1Cl`, the Potency result in test [1], in [2], in [3], in test [4], in test [5] and in [6] was “inactive” in each case. For the same compound, the Potency result in test [7] was “inactive”.
On to `CC(C)=CC=O`, for which the Potency entry in [1], in [2], in test [3], in [4], in [5] and in test [6] was “inactive” each time. In addition, the Potency entry in test [7] and in test [8] was “inactive” in each case.
In the case of `O=S1OCCO1`, the Potency entry in test [1], in test [2], in test [3], in [4], in [5] and in test [6] was “inactive” each time. The Potency result in test [7] and in test [8] was “inactive” throughout.
Turning to `CC(C)CCCCCCOC(=O)CCCCC(=O)OCCCCCCC(C)C`, the Potency entry in test [1], in test [2], in [3], in [4], in test [5] and in test [6] was “inactive” each time. Also, the Potency result in test [7] and in [8] was “inactive” each time.
Turning to `Cc1oc(C)c(C(=O)Nc2ccccc2)c1C`, the Potency result in test [1], in test [2], in test [3], in test [6], in test [7] and in test [8] was “inactive” each time. The results for the Potency in test [4] and in [5] were 24.3 µM (active) and 27.3 µM (active), respectively.
In the case of `C=CC(C)(O)CCCC(C)CCCC(C)CCCC(C)C` (stereo not drawn), the Potency entry in [1], in test [2], in [3], in test [4], in test [5] and in test [6] was “inactive” each time. The Potency entry in [7] and in test [8] was “inactive” throughout.
As to `CCCCC(CC)COC(=O)COc1ccc(Cl)cc1C` (stereo not drawn), the Potency entry in test [1], in test [2], in test [3], in test [4], in test [5] and in test [6] was “inactive” each time. Moreover, the Potency entry in test [7] was “inactive”.
For `CCOC(=O)/C=C/C(=O)O`, the Potency entry in test [1], in test [2], in test [3], in [4], in [5] and in [6] was “inactive” each time. In addition, the Potency entry in test [7] was “inactive”.
For `CC#N`, the Potency entry in test [1], in test [2], in test [3], in test [4], in test [5] and in test [6] was “inactive” each time. The Potency entry in [7] and in test [8] was “inactive” throughout.
With `NC(=O)N(O)[C@@H]1COc2cc(OCc3ccccc3)ccc21`, the Potency result in test [1], in test [2], in test [3], in [6] and in [7] was “inactive” each time. For the same compound, the Potency is 43.3 µM (active) in test [4] and 1.72 µM (active) in [5].
For `Brc1cc(-c2ccc(Br)c(Br)c2Br)cc(Br)c1Br`, the Potency result in test [1], in test [2], in test [3], in test [4], in test [5] and in test [6] was “inactive” each time. In addition, the Potency result in test [7] and in test [8] was “inactive” in each case.
`Cc1ccc(S)cc1`: the Potency result in test [1], in test [2], in [3], in test [4], in [5] and in test [6] was “inactive” in each case. The Potency entry in [7] and in test [8] was “inactive” each time.
Turning to `COc1ccc(CCC(=O)c2c(O)cc(O[C@@H]3O[C@H](CO)[C@@H](O)[C@H](O)[C@H]3O[C@@H]3O[C@@H](C)[C@H](O)[C@@H](O)[C@H]3O)cc2O)cc1O`, the Potency result in [1], in test [2], in test [3], in test [4], in test [5] and in [6] was “inactive” in each case. The Potency result in test [7] and in test [8] was “inactive” in each case.
